Laboratory results: the supplement of paper PMC10127200
Counter-ions that a name gives are not always drawn.

Key:
Assay in all cases: Euclidean distance of Cell Painting phenotypic profile (signed KS, 77 features) to DMSO centroid (dimensionless distance); 5 or 10 uM (library dependent); higher = stronger phenotypic change vs DMSO (phenoactivity)
Details in all cases: 48 h
786-O = tested on: 786-O
Summary of the method: (§1)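 Stained cells were imaged confocally at 20X with 9 fields per well, after 48 h of exposure to library compounds at 10 or 5 uM (set by library; 0.1% DMSO final). The cells were five cancer lines and a healthy fibroblast line. From the images, Harmony extracted 77 features, each expressed as a signed Kolmogorov-Smirnov statistic relative to same-plate vehicle wells. Phenoactivity is measured as Euclidean distance to the median vehicle profile, using plate-position-corrected, correlation-weighted profiles averaged across replicates at the top dose.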

A549 = tested on: A549
Summary of the method: as §1

DU145 = tested on: DU145
Summary of the method: as §1

FB = tested on: FB
Summary of the method: as §1

HEPG2 = tested on: HEPG2
Summary of the method: as §1

OVCAR4 = tested on: OVCAR4
Summary of the method: as §1

| Compound | Euclidean distance (786-O) | Euclidean distance (A549) | Euclidean distance (DU145) | Euclidean distance (FB) | Euclidean distance (HEPG2) | Euclidean distance (OVCAR4) |
| --- | --- | --- | --- | --- | --- | --- |
| CN(C)C(=O)C(CCN1CCC(O)(c2ccc(Cl)cc2)CC1)(c1ccccc1)c1ccccc1 [Loperamide HCl] | 1.64 | 2.14 | 1.81 | 1.85 | 2.35 | 1.42 |
| CN[C@@H]1[C@H](O[C@H]2[C@H](O[C@H]3[C@H](O)[C@@H](O)[C@H](NC(=N)N)[C@@H](O)[C@@H]3NC(=N)N)O[C@@H](C)[C@]2(O)CO)O[C@@H](CO)[C@H](O)[C@H]1O [Dihydrostreptomycin sulfate] | 0.936 | 1.12 | 0.563 | 1.25 | 0.549 | 1.33 |
| CCN1CCN(Cc2ccc(Nc3ncc(F)c(-c4cc(F)c5nc(C)n(C(C)C)c5c4)n3)nc2)CC1 | 5.75 | 5.05 | 5.66 | 4.66 | 3.78 | 5.2 |
| O=C1NC(=O)C(c2ccccc2[N+](=O)[O-])=C1Nc1ccc(O)c(Cl)c1 | 1.2 | 0.916 | 0.978 | 0.936 | 0.886 | 1.1 |
| C=CC(=O)N1CC[C@H](n2nc(C#Cc3cc(OC)cc(OC)c3)c3c(N)ncnc32)C1 | 2.21 | 1.47 | 2.08 | 4.1 | 3.97 | 1.58 |
| C=CC(=O)Nc1cccc(Oc2nc(Nc3ccc(N4CCN(C)CC4)cc3)ncc2Cl)c1 | 2.42 | 2.73 | 2.46 | 4.15 | 2.28 | 3.17 |
| CC1(C)S[C@@H]2[C@H](NC(=O)[C@H](N)c3ccccc3)C(=O)N2[C@H]1C(=O)O [Ampicillin sodium] | 1.18 | 0.444 | 1.06 | 0.59 | 0.55 | 1.15 |
| NC(=O)c1ccc(N(C(N)=O)c2c(F)cccc2F)nc1-c1ccc(F)cc1F | 1.24 | 1.16 | 1.41 | 1.37 | 0.723 | 1.18 |
| O=C1CCC(N2C(=O)c3ccccc3C2=O)C(=O)N1 (stereo unspecified) [Thalidomide] | 1.48 | 0.846 | 0.603 | 1.22 | 0.461 | 1.67 |
| Cc1noc(NS(=O)(=O)c2ccc(N)cc2)c1C [Sulfisoxazole] | 1.32 | 0.853 | 1.02 | 0.984 | 0.555 | 1.26 |
| Cc1cccc(-c2[nH]ncc2-c2ccc3ncccc3n2)n1 | 0.773 | 0.733 | 0.91 | 1.15 | 0.71 | 0.807 |
| C[n+]1ccccc1/C=N/O [Pralidoxime chloride] | 1.41 | 0.85 | 1.53 | 1.2 | 0.755 | 1.08 |
| CCCCCOC(=O)Nc1nc(=O)n([C@@H]2O[C@H](C)[C@@H](O)[C@H]2O)cc1F [Capecitabine] | 1.77 | 0.754 | 1.15 | 0.899 | 0.821 | 1.23 |
| CCOC(=O)C(C)(C)Oc1ccc(Cl)cc1 [Clofibrate] | 0.866 | 0.429 | 1.7 | 1.41 | 0.393 | 0.939 |
| CC(=O)OCC(=O)[C@@]1(O)CC[C@H]2[C@@H]3CCC4=CC(=O)CC[C@]4(C)[C@H]3[C@@H](O)C[C@@]21C [Hydrocortisone acetate] | 1.17 | 2.28 | 1.4 | 1.96 | 1.05 | 1.41 |
| CCOC(=O)c1ccc(OC(=O)CCCCCNC(=N)N)cc1 [Gabexate Mesylate] | 1.36 | 0.886 | 1.01 | 0.822 | 1.58 | 1.68 |
| CC1C(=O)OC2C(O)C34C5CC(C(C)(C)C)C36C(OC(=O)C6O)OC4(C(=O)O5)C12O (stereo unspecified) [Ginkgolide B] | 0.999 | 1.63 | 0.921 | 1.25 | 2.11 | 1.3 |
| O=C(Nc1cccnn1)N1CCC(=Cc2cccc(Oc3ccc(C(F)(F)F)cn3)c2)CC1 | 1.52 | 1.02 | 1.2 | 0.799 | 1.66 | 1.21 |
| COC(=O)c1ccc2c(c1)NC(=O)/C2=C(\Nc1ccc(N(C)C(=O)CN2CCN(C)CC2)cc1)c1ccccc1 [Nintedanib (BIBF 1120)] | 3.7 | 4.29 | 2.53 | 4.05 | 2.66 | 3.01 |
| C=C1/C(=C\C=C2/CCC[C@]3(C)[C@@H]([C@H](C)CCCC(C)C)CC[C@@H]23)C[C@@H](O)C[C@@H]1O [Alfacalcidol] | 2.68 | 1.49 | 6.28 | 1.73 | 0.811 | 1.5 |
| Cc1ccccc1C(C(=O)NC1CCCCC1)N(C(=O)Cn1ccnc1C)c1cccc(F)c1 (stereo unspecified) | 1.02 | 1.06 | 1.01 | 1.52 | 0.839 | 1.59 |
| COc1cccc(OC)c1C(=O)OCc1cc(O)ccc1O[C@@H]1O[C@H](CO)[C@@H](O)[C@H](O)[C@H]1O [Curculigoside] | 0.665 | 0.731 | 0.819 | 0.662 | 0.446 | 1.36 |
| O=c1c(O[C@@H]2O[C@H](CO)[C@@H](O)[C@H](O)[C@H]2O)c(-c2ccc(O)c(O)c2)oc2cc(O)cc(O)c12 [Isoquercitrin] | 0.868 | 0.899 | 0.931 | 0.989 | 0.812 | 1.03 |
| CC[C@H]1OC(=O)[C@@](C)(F)C(=O)[C@H](C)[C@@H](O[C@@H]2O[C@H](C)C[C@H](N(C)C)[C@H]2O)[C@](C)(OC)C[C@@H](C)C(=O)[C@H](C)[C@H]2N(CCCCn3cc(-c4cccc(N)c4)nn3)C(=O)O[C@]12C [Solithromycin] | 1.63 | 1.89 | 1.57 | 1.86 | 2.27 | 0.99 |
| COC1=C(OC)C(=O)C(CCCCCCCCCCO)=C(C)C1=O [Idebenone] | 1.45 | 0.641 | 0.677 | 1.22 | 1.05 | 0.744 |
| c1ccc(NCc2ccc(CNc3ccccn3)cc2)nc1 | 0.787 | 1.08 | 0.956 | 1.09 | 0.936 | 1.15 |
